Source: PubChem BioAssay (NCI)
Several values for one entry are separate records, joined by “and”; a condition that tells them apart may be missing. Equal entries are not always repeated. This is part of a sample that, as a whole, favours compounds with a hit. Of some 79,000 tested, about 15% had one in any assay. More than one record can exist for a structure, and the calls need not agree. Activity calls are given as the source filed them. No stated cut-off is given here; in the data, active means growth inhibition above about 70%; inactive means the rest.

Assays:
[1] = NCI Yeast Anticancer Drug Screen. Data for the rad50 strain (AID 155);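 further: 0% = growth of vehicle-only cultures of the same strain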; conditions: S. cerevisiae rad50 strain growth inhibition, stronger effect = higher value
Outline: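 Relative growth inhibition (compound vs vehicle) was measured in yeast with a defined repair-gene alteration.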

[2] = NCI Yeast Anticancer Drug Screen. Data for the mec2-1 strain (AID 157); conditions: S. cerevisiae mec2-1 strain, stronger effect = higher value
Outline: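 Strain: mec2-1 (DNA repair/cell cycle alteration). Compound exposure, then growth measured; inhibition expressed relative to vehicle.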

[3] = NCI Yeast Anticancer Drug Screen. Data for the sgs1 mgt1 strain (AID 161);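 further: 0% = growth of cultures given vehicle only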; conditions: S. cerevisiae sgs1 mgt1 strain, stronger effect = higher value
Outline: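 Inhibition of yeast growth, normalised to vehicle-treated controls, is reported for a strain bearing genetic alterations in DNA damage repair.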

[4] = NCI Yeast Anticancer Drug Screen. Data for the cln2 rad14 strain (AID 165);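 further: 0% = growth equal to vehicle treated cultures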; conditions: S. cerevisiae cln2 rad14 strain, stronger effect = higher value
Outline: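 Compounds are applied to the cln2 rad14 yeast strain, and growth is then compared with that of vehicle-treated cultures to give inhibition.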

[5] = NCI Yeast Anticancer Drug Screen. Data for the bub3 strain (AID 167); conditions: S. cerevisiae bub3 mutant strain, stronger effect = higher value
Outline: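 Screening used yeast with an engineered genetic alteration affecting cell cycle control. Compound-exposed cultures were compared with vehicle cultures, and reduced growth was taken as inhibition.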

[6] = NCI Yeast Anticancer Drug Screen. Data for the mlh1 rad18 strain (AID 175); conditions: S. cerevisiae mlh1 rad18 strain growth inhibition, stronger effect = higher value
Outline: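 Read-out is yeast growth inhibition, calculated against vehicle-only controls. The compound was applied to a strain engineered with DNA damage repair alterations.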

[7] = at 5.0 µM (retest, dose inferred, filed as 0.5)
[8] = at 50.0 µM (retest, dose inferred, filed as 5.0)

Compound	growth inhibition [1, 7]	growth inhibition [1, 8]	growth inhibition ([1]; at 50.0 µM)	growth inhibition [2, 7]	growth inhibition [2, 8]	growth inhibition ([2]; at 50.0 µM)	growth inhibition [3, 7]	growth inhibition [3, 8]	growth inhibition ([3]; at 50.0 µM)	growth inhibition [4, 7]	growth inhibition [4, 8]	growth inhibition ([4]; at 50.0 µM)	growth inhibition [5, 7]	growth inhibition [5, 8]	growth inhibition ([5]; at 50.0 µM)	growth inhibition [6, 7]	growth inhibition [6, 8]	growth inhibition ([6]; at 50.0 µM)
CCOC(=O)c1c[nH]c2c([N+](=O)[O-])cc(OC)cc2c1=O	-1% (inactive)	32% (inactive)	10.6% (inactive) and 61.4% (inactive)	2% (inactive)	21% (inactive)	40.1% (inactive) and 35.2% (inactive)	3% (inactive)	41% (inactive)	36% (inactive) and 16.3% (inactive)	-6% (inactive)	24% (inactive)	-11.7% (inactive) and -10.1% (inactive)	2% (inactive)	46% (inactive)	18.6% (inactive) and 61% (inactive)	6% (inactive)	42% (inactive)	56.9% (inactive) and 73% (active)
COc1ccc(Oc2ccccc2N)cc1	0% (inactive)	93% (active)	83.7% (active)	-1% (inactive)	95% (active)	59.3% (inactive)	-2% (inactive)	93% (active)	69.3% (inactive)	-8% (inactive)	95% (active)	88.3% (active)	6% (inactive)	93% (active)	63.4% (inactive)	-3% (inactive)	96% (active)	90.5% (active)
CC(C)(C)CC(C)(C)c1ccc(OCCO)cc1	-2% (inactive)	98% (active)	-22.7% (inactive) and 99.6% (active)	-16% (inactive)	99% (active)	-11.3% (inactive) and 99.5% (active)	-6% (inactive)	97% (active)	25.9% (inactive) and 99.5% (active)	-13% (inactive)	99% (active)	-49.5% (inactive) and 99.3% (active)	-21% (inactive)	99% (active)	-40.5% (inactive) and 99.5% (active)	-5% (inactive)	99% (active)	-27.9% (inactive) and 99.5% (active)
Cc1nc2ccccc2cc1CCl	-113% (inactive)	91% (active)	82.5% (active)	-44% (inactive)	46% (inactive)	59.5% (inactive)	-51% (inactive)	91% (active)	63.8% (inactive)	-47% (inactive)	80% (active)	70.3% (active)	-69% (inactive)	76% (active)	32.9% (inactive)	-122% (inactive)	90% (active)	69.8% (inactive)
COC(=O)C1c2cc3c(cc2C(OC2OC(C)C(OC)C(C)(OC)C2OC)CC1(C)O)C(=O)c1c(O)cc2c(c1C3=O)OC1OC2(C)C(O)C([N+](C)(C)[O-])C1O (stereo not given)	7% (inactive)	65% (inactive)	70.4% (active)	3% (inactive)	8% (inactive)	61.4% (inactive)	-2% (inactive)	27% (inactive)	65.8% (inactive)	24% (inactive)	39% (inactive)	47.6% (inactive)	-10% (inactive)	31% (inactive)	74.8% (active)	-8% (inactive)	57% (inactive)	54.5% (inactive)
Nc1nc(=S)c2ncn(C3OC(CO)C(O)C3O)c2[nH]1 (stereo not given)	79% (active)	5% (inactive)	12.5% (inactive) and 38.5% (inactive)	97% (active)	6% (inactive)	0.4% (inactive) and 92.5% (active)	66% (inactive)	26% (inactive)	-3.7% (inactive) and -8.45% (inactive)	49% (inactive)	9% (inactive)	4.9% (inactive) and 96.8% (active)	99% (active)	14% (inactive)	-4.2% (inactive) and 98% (active)	94% (active)	52% (inactive)	-11.9% (inactive) and 97.5% (active)
CCC1CCCC(=O)C1 (stereo not given)	2% (inactive)	2% (inactive)	89.2% (active)	-1% (inactive)	-5% (inactive)	53.6% (inactive)	0% (inactive)	-1% (inactive)	14.1% (inactive)	3% (inactive)	1% (inactive)	36.2% (inactive)	2% (inactive)	2% (inactive)	99.4% (active)	-2% (inactive)	0% (inactive)	91.8% (active)
O=C(OCC(OC(=O)c1ccccc1)C(OC(=O)c1ccccc1)C(OC(=O)c1ccccc1)C(OC(=O)c1ccccc1)c1nn[nH]n1)c1ccccc1 (stereo not given)	61% (inactive) and 23% (inactive)	72% (active) and 81% (active)	93.1% (active) and 90.7% (active)	52% (inactive) and 41% (inactive)	72% (active) and 77% (active)	87.5% (active) and 89% (active)	54% (inactive) and 18% (inactive)	72% (active) and 75% (active)	93.3% (active) and 91.6% (active)	54% (inactive) and 40% (inactive)	75% (active) and 82% (active)	90.2% (active) and 90.3% (active)	75% (active) and 16% (inactive)	88% (active) and 74% (active)	78.6% (active) and 82.8% (active)	60% (inactive) and 26% (inactive)	74% (active) and 81% (active)	89.2% (active) and 90% (active)
COC(=O)c1ccc(O)c(OC)c1	-1% (inactive)	-5% (inactive)	-25.2% (inactive)	1% (inactive)	-3% (inactive)	-2.35% (inactive)	0% (inactive)	-1% (inactive)	-8.9% (inactive)	-2% (inactive)	2% (inactive)	28.1% (inactive)	12% (inactive)	27% (inactive)	12.8% (inactive)	-4% (inactive)	-3% (inactive)	9.5% (inactive)
Clc1ccc(CNCCCNCc2ccc(Cl)cc2)cc1	80% (active)	15% (inactive)	27.8% (inactive)	100% (active)	31% (inactive)	23% (inactive)	67% (inactive)	31% (inactive)	50.4% (inactive)	49% (inactive)	13% (inactive)	72% (active)	91% (active)	20% (inactive)	27.3% (inactive)	96% (active)	13% (inactive)	29.9% (inactive)
COc1cc(C2C(C#N)=C(C)Nc3nc(N)nc(N)c32)cc(OC)c1OC (stereo not given)	-6% (inactive)	19% (inactive)	24.6% (inactive)	-7% (inactive)	13% (inactive)	3.75% (inactive)	-8% (inactive)	10% (inactive)	19.1% (inactive)	-6% (inactive)	9% (inactive)	81.4% (active)	0% (inactive)	65% (inactive)	1.2% (inactive)	-1% (inactive)	21% (inactive)	8.95% (inactive)
O=c1cc[nH]cc1	2% (inactive)	14% (inactive)	7.55% (inactive) and 26.5% (inactive)	-3% (inactive)	-7% (inactive)	-8.8% (inactive) and 56.6% (inactive)	-5% (inactive)	2% (inactive)	2.3% (inactive) and 16.9% (inactive)	3% (inactive)	5% (inactive)	1% (inactive) and 24.7% (inactive)	1% (inactive)	-6% (inactive)	12.3% (inactive) and 23.3% (inactive)	0% (inactive)	6% (inactive)	-7.05% (inactive) and 81.5% (active)
c1ccc(-c2conc2-c2ccccc2)cc1	-22% (inactive)	95% (active)	60.8% (inactive)	-7% (inactive)	91% (active)	19.1% (inactive)	9% (inactive)	90% (active)	31.4% (inactive)	-32% (inactive)	68% (inactive)	-2.5% (inactive)	-20% (inactive)	92% (active)	54% (inactive)	-10% (inactive)	95% (active)	71.3% (active)
CCOc1ccc2ccccc2c1C(Cc1ccc(Cl)cc1)NCCO (stereo not given)	-1% (inactive)	-1% (inactive)	89.3% (active)	-2% (inactive)	6% (inactive)	93.5% (active)	-21% (inactive)	2% (inactive)	94.3% (active)	1% (inactive)	-7% (inactive)	98.6% (active)	-2% (inactive)	-3% (inactive)	94.7% (active)	1% (inactive)	22% (inactive)	98.5% (active)
CC(=O)OCC1OC(n2c(=S)n(-c3ccccc3)c(=O)c3ccccc32)C(OC(C)=O)C(OC(C)=O)C1OC(C)=O (stereo not given)	27% (inactive)	27% (inactive)	8.65% (inactive) and -2.35% (inactive)	14% (inactive)	14% (inactive)	-27.1% (inactive) and 5.4% (inactive)	11% (inactive)	11% (inactive)	6.3% (inactive) and -28.1% (inactive)	17% (inactive)	17% (inactive)	9.15% (inactive) and -3.95% (inactive)	6% (inactive)	6% (inactive)	58.9% (inactive) and -30.1% (inactive)	7% (inactive)	7% (inactive)	12.2% (inactive) and -0.5% (inactive)
